Our source for the growth values is PubChem BioAssay (NCI).

About 83,000 compounds went through this panel and 20% of them were active in at least one assay; those are over-represented in the sample as a whole.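 48-hour exposure, single concentration, 96-well plates; percent growth endpoint where 0 means no net growth. Active: below 10.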 Active and inactive are the calls of the source.

The test system of this experiment is IGROV1 ovarian. Kind of experiment: NCI-60 one-dose screen, 48 h (100 = growth as untreated, 0 = no growth, -100 = all killed). The following applies: 10 µM. The protocol:
Growth inhibition of the IGROV1 human tumor cell line is measured as a screen for anti-cancer activity. Cells are grown in 96 well plates and exposed to the test compound for 48 hours. Compounds are tested at a single concentration, which is 10^-5 M for most compounds. The reported endpoint is percent growth (GI% or GIPRCNT), where numbers from 0 - 100% represent growth inhibition, and numbers from -100% - 0 represent cell death. For example, a value of 40 represents 60% growth inhibition. A value of 0 means no net growth occurred over the course of the experiment. A value of -40 indicates 40% of cells at the beginning of the experiment died by the end of the experiment. A value of -100 means all cells are dead at the end of the experiment.
NCI-60 Human Tumor Cell Lines Screen was performed using the standard one-dose NCI protocol, which is described in more detail at https://dtp.cancer.gov/discovery_development/nci-60/default.htm.
Compounds with GIPRCNT values below 10 were considered active. Activity score was based on GIPRCNT using the following formula: […]
Score is 0 for GIPRCNT values of 100 or above, 50 for GIPRCNT values of 0, and 100 for GIPRCNT values of -100.
For `COc1ccc(C(=O)c2ccccc2CN2C(=O)c3ccccc3C2=O)cc1`, the growth is 101% (inactive). To `C[C@@H](C[C@H](CCO)c1ccccc1)c1ccc2ccccc2c1` belongs -54.5% (active); to `COc1ccc(-c2cc(-c3cc(OC)ccc3OC)nc(N)c2C#N)cc1`, 58.7% (inactive); to `S=C(SSC(=S)N(c1ccccc1)c1ccccc1)N(c1ccccc1)c1ccccc1`, 111% (inactive). For `COc1ccc(/C(C#N)=C/c2cccc(OC)c2OC)cc1` the value was 80.6% (inactive); for `COc1ccc(-c2n[nH]nc2-c2cc(OC)c3c(c2OC)OCO3)cc1`, 45.3% (inactive); for `NS(=O)(=O)c1ccc(N2N=C(c3ccccc3)CCC2=O)cc1`, 105% (inactive). For `COc1cc(-c2csc(NC(=O)Nc3cc(C(F)(F)F)cc(C(F)(F)F)c3)n2)cc(OC)c1OC` the value was 35.1% (inactive); for `COc1ccc(-c2nnc(SCC(=O)Nc3ccc(C(=O)/C=C/c4ccccc4)cc3)n2-c2ccccc2)cc1OC`, 87.4% (inactive). As for `COc1ccc([C@H]2[C@H](C(=O)Nc3cccnc3)c3ccccc3C(=O)N2c2ccccc2)cc1`, the growth is 81.4% (inactive). As for `CN1CCN(CCC(=O)Nc2cccc(-n3cc(-c4ccncc4)c(-c4ccc(Cl)c(O)c4)n3)c2)CC1`, the growth was 55.8% (inactive). To `NC(N)=N/N=C(\N=Nc1ccccc1)c1ccc(Cl)cc1` belongs 46.3% (inactive); to `CC(C)(C)OC(=O)N1CCc2c(sc3ncnc(N/N=C/c4cccc5ccccc45)c23)C1`, 26.9% (inactive). For `CC(=O)Nc1ccc(CC[C@H]2CCC/C=C/[C@@H]3C[C@H](O)C[C@H]3[C@H](O)/C=C/C(=O)O2)cc1` the value was 20.3% (inactive). With `OCC1OC2C(NC(=S)N2c2ccccc2)C(O)C1O` (stereo not given), the growth was 121% (inactive).

`O=C(NCCNC(=O)c1ccc(F)cc1)Nc1ccc(-n2cc(-c3ccncc3)c(-c3ccc(Cl)c(O)c3)n2)cc1`: the growth is 20.4% (inactive). As for `CN1CCc2c(sc3nc4n(-c5ccc(Cl)cc5)c(=O)[nH]n4c(=O)c23)C1`, the growth is 91.4% (inactive). For `O=S(=O)(O)c1cccc(Nc2ccc3ccccc3c2)c1` the value was 84.4% (inactive). For `CC(C)C[C@H](NC(=O)Cn1cccc(CNC(=O)c2ccccc2)c1=O)B(O)O` the value was 51.5% (inactive); for `COc1cc2c3c(n([C@H]4CCOC4)c(=O)c2cc1OC)-c1cc2c(cc1C3=O)OCO2`, 62% (inactive). To `CCCCC1(O)CCCCC1` belongs 114% (inactive). `O=C1c2c(c3c4ccccc4n(CCCCCCN4CCOCC4)c3c3[nH]c4ccccc4c23)C(=O)N1O`: the growth was 40.6% (inactive).

Turning to `Cn1cnc([N+](=O)[O-])c1/C=C1\Oc2ccc(Br)cc2C1=O`, the growth is 87.1% (inactive). In the case of `CN(C)CCOc1ccccc1NC1=C(Cl)C(=O)C(Nc2ccccc2OCCN(C)C)=C(Cl)C1=O`, the growth is 10.5% (inactive).

Take `CNS(=O)(=O)Oc1ccc(-c2ccc3occc3c2)cc1`: the growth was 99.8% (inactive). In the case of `COc1cc(CNC(=O)C2CSC3(C)c4ccccc4C(=O)N23)cc(OC)c1OC` (stereo not given), the growth was 107% (inactive). `Cc1ccc(NCCN(C)CC(C)O)c2c(=O)c3ccc(Cl)cc3sc12` (stereo not given): the growth is 39.8% (inactive).

For `COc1ccc(CCN2CCC(Nc3nc4ccccc4n3Cc3ccc(F)cc3)CC2)cc1`, the growth is 41.2% (inactive). To `CC(C)N(CCOc1ccc(-c2nc3sccn3c2-c2ccnc(S(C)(=O)=O)n2)cc1)C(C)C` belongs 96.2% (inactive); to `CC(C)=CCC/C(C)=C/CC/C(C)=C/CC/C=C(\C)CC/C=C(\C)CCC(=O)Nc1ccn(C2OC(CO)C(O)C2(F)F)c(=O)n1` (stereo not given), 40% (inactive).

In the case of `Clc1nc2ccccc2cc1Cn1nnc(Cc2ccccc2)n1`, the growth is 50.9% (inactive).

Consider `CCN(CC)c1ccc(/C=C2\SC(=O)C(Nc3nnc(-c4cccnc4SCc4ccccc4)o3)C2=O)cc1` (stereo not given), for which the growth was 56.5% (inactive).

As for `Cc1ccc(-n2c(C)nn3c(=O)c4c5c(sc4nc23)CN(C)CC5)cc1`, the growth was 101% (inactive).

For `CC[C@@H](C(=O)[C@@H](C)[C@@H](O)[C@H](C)[C@@H]1O[C@@H]([C@@H](CC)C(=O)O)CC[C@@H]1C)C1O[C@]2(C=CC(=O)[C@]3(CC[C@@](C)([C@H]4CC[C@](O)(CC)[C@H](C)O4)O3)O2)[C@H](C)C[C@@H]1C` (stereo not given in full), the growth was 48.4% (inactive). For `c1ccc(CCCCc2ccc3ccccc3n2)cc1` the value was 100% (inactive); for `O=C(/C=C/c1cccc(B(O)O)c1)c1cccc(B(O)O)c1`, 26.7% (inactive). To `COc1ccc(/C=C2\CCCC3=C2N=C2SC(C)=CN2C3c2ccc(OC)cc2)cc1` (stereo not given) belongs 111% (inactive); to `COc1ccc2nc3cc(Cl)ccc3c(Nc3cc(CN4CCCC4)c(O)c(CN4CCCC4)c3)c2n1`, 27.6% (inactive); to `Cc1ccc(/C=C/C(=O)C(=O)/C=C/c2ccc(C)cc2)cc1`, 94.4% (inactive). To `COc1cccc(-c2nc3sccn3c2-c2cccc(S(C)(=O)=O)c2)c1` belongs 99% (inactive).
